Assay results published in PubChem BioAssay (NCI).
Several values for one entry are separate records, joined by “and”; a condition that tells them apart may be missing. Equal entries are not always repeated. About 83,000 compounds went through this panel and 20% of them were active in at least one assay; those are over-represented in the sample as a whole.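 Negative percent growth values reflect cell death: -40 means 40% of the cells present at the start died, and -100 means all died.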 Activity calls are given as the source filed them. How the source made its calls: active means growth percent below 10; inactive means the rest.

Tests used:
Assay in all cases: NCI-60 one-dose screen, 48 h (100 = growth as untreated, 0 = no growth, -100 = all killed)
NCI-H23 lung = details: 10 µM
NCI-H226 lung = details: 10 µM
NCI-H322M lung = details: 10 µM
HOP-62 NSCLC = details: 10 µM
NCI-H460 lung = details: 10 µM
HOP-92 NSCLC = details: 10 µM
A549/ATCC NSCLC = details: 10 µM
786-0 renal = details: 10 µM
COLO 205 colon = details: 10 µM
DU-145 prostate = details: 10 µM unless noted
K-562 leukemia = details: 10 µM
MALME-3M melanoma = details: 10 µM
MDA-MB-231 breast = details: 10 µM
RXF 393 renal = details: 10 µM unless noted
SF-268 CNS = details: 10 µM
SF-295 CNS = details: 10 µM
SF-539 CNS = details: 10 µM
UACC-257 melanoma = details: 10 µM
M14 melanoma = details: 10 µM
NCI-H522 lung = details: 10 µM unless noted

Row | SMILES | growth (NCI-H23 lung) | growth (NCI-H226 lung) | growth (NCI-H322M lung) | growth (HOP-62 NSCLC) | growth (NCI-H460 lung) | growth (HOP-92 NSCLC) | growth (A549/ATCC NSCLC) | growth (786-0 renal) | growth (COLO 205 colon) | growth (DU-145 prostate) | growth (K-562 leukemia) | growth (MALME-3M melanoma) | growth (MDA-MB-231 breast) | growth (RXF 393 renal) | growth (SF-268 CNS) | growth (SF-295 CNS) | growth (SF-539 CNS) | growth (UACC-257 melanoma) | growth (M14 melanoma) | growth (NCI-H522 lung)
1 | O=C(/C=C/c1cccnc1)c1ccccc1 | 96.6% (inactive) | 96.6% (inactive) | 113% (inactive) | 108% (inactive) | 87.6% (inactive) | 84% (inactive) | 99.3% (inactive) | 93.7% (inactive) | 101% (inactive) | 105% (inactive) | 28.9% (inactive) | 94.2% (inactive) | 116% (inactive) | 112% (inactive) | 100% (inactive) | 112% (inactive) | 96.2% (inactive) | 93.5% (inactive) | 88.6% (inactive) | –
2 | Nc1c2ccccc2nc2ccccc12 | 11.5% (inactive) and 41.9% (inactive) and 38.5% (inactive) | 2.61% (active) and 38.7% (inactive) and 40.4% (inactive) | 12.1% (inactive) and 36.8% (inactive) and 31.9% (inactive) | 11.3% (inactive) and 52.2% (inactive) and 47.3% (inactive) | -11.2% (active) and 2.59% (active) and 12% (inactive) | 69.1% (inactive) and 2.79% (active) | -5.72% (active) and 20.6% (inactive) and 28.6% (inactive) | 25.5% (inactive) and 34.8% (inactive) and 50% (inactive) | -73.8% (active) and 7.85% (active) and 12.6% (inactive) | 16.3% (inactive) and 40.9% (inactive) | 1.31% (active) and 11.9% (inactive) and 27% (inactive) | 5.23% (active) and 42% (inactive) and 34% (inactive) | 25.2% (inactive) and 40.1% (inactive) and 35.4% (inactive) | 8.02% (active) and -6.66% (active) and 44.2% (inactive) | 24.2% (inactive) and 47.3% (inactive) | -24.9% (active) and 25.7% (inactive) and 49.5% (inactive) | 21.7% (inactive) and 23.4% (inactive) and 29.2% (inactive) | -31.3% (active) and 25.4% (inactive) and 53.5% (inactive) | – | –
3 | CN1CCN(CCCN2c3ccccc3Sc3ccc(C(F)(F)F)cc32)CC1 | 69.9% (inactive) | 101% (inactive) | 69.7% (inactive) | 61.8% (inactive) | 33.6% (inactive) | – | – | 37.2% (inactive) | -79% (active) | 70.4% (inactive) | -11.9% (active) | -10.5% (active) | 52.7% (inactive) | 37% (inactive) | 63.5% (inactive) | 42.9% (inactive) | – | -59.5% (active) | -74% (active) | 73% (inactive)
4 | CCO/C=C1\SC(=S)N(c2cccc(O)c2)C1=O | 106% (inactive) | 96.1% (inactive) | 95.8% (inactive) | 97.4% (inactive) | 106% (inactive) | – | – | 101% (inactive) | 109% (inactive) | 109% (inactive) | 89.9% (inactive) | 88.2% (inactive) | 102% (inactive) | 102% (inactive) | 103% (inactive) | 99.5% (inactive) | 102% (inactive) | – | – | –
5 | Clc1cc(Cl)c(Cl)nn1 | 105% (inactive) | 99.8% (inactive) | 109% (inactive) | 94.2% (inactive) | 99% (inactive) | 91.9% (inactive) | – | 99.4% (inactive) | 120% (inactive) | 115% (inactive) | 106% (inactive) | 109% (inactive) | 105% (inactive) | 122% (inactive) | 101% (inactive) | 107% (inactive) | 100% (inactive) | 70.4% (inactive) | – | –
6 | O=C(C(=Cc1ccccc1)C(=O)c1ccccc1)c1ccccc1 | 66.7% (inactive) and 95.2% (inactive) | 68.4% (inactive) and 97.7% (inactive) | 89.6% (inactive) and 110% (inactive) | 102% (inactive) | 33.3% (inactive) and 96.3% (inactive) | 65.7% (inactive) and 84.3% (inactive) | – | 73.5% (inactive) and 97.3% (inactive) | 124% (inactive) | 61.3% (inactive) and 102% (inactive) | 35.5% (inactive) and 93.8% (inactive) | 88.4% (inactive) and 108% (inactive) | 70.5% (inactive) and 74.8% (inactive) | 66.5% (inactive) and 98.8% (inactive) | 58.5% (inactive) and 83.3% (inactive) | 65.4% (inactive) and 97.7% (inactive) | 72.9% (inactive) and 96.9% (inactive) | 73% (inactive) and 83.7% (inactive) | 47.5% (inactive) | –
7 | CC1=CC(C)=Nc2ccc(Cl)cc2N1 | 94.1% (inactive) | 97.6% (inactive) | – | 105% (inactive) | 101% (inactive) | 96.9% (inactive) | 114% (inactive) | 106% (inactive) | 106% (inactive) | 106% (inactive) | 90.3% (inactive) | 96.9% (inactive) | 110% (inactive) | 113% (inactive) | 98.9% (inactive) | 107% (inactive) | 100% (inactive) | 104% (inactive) | 102% (inactive) | 103% (inactive)
8 | O=C(/C=C/c1ccccn1)c1ccccc1 | 83.8% (inactive) | 86.1% (inactive) | 88.8% (inactive) | 93.8% (inactive) | 26.5% (inactive) | 78.3% (inactive) | – | 15.6% (inactive) | 32% (inactive) | 60.5% (inactive) | 14% (inactive) | 91% (inactive) | 90.2% (inactive) | 90.6% (inactive) | 85.4% (inactive) | 87.5% (inactive) | 68.5% (inactive) | 72.9% (inactive) | – | –
